Reference: PubChem BioAssay AID1063 (University of Pittsburgh Molecular Library Screening Center, 2008)
About 18,000 (9%) of roughly 200,000 compounds were called active. The full list was thinned out, with actives kept by preference. Unmarked numbers belong to inactive results. No stated cut-off is given here; in the data, active means inhibition above about 50%; inactive means the rest.

test: antileishmanial activity against promastigotes – primary screen (AID 1063); settings: Leishmania major promastigotes, resazurin fluorescence viability; at 10 µM; active compounds read high;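 further: promastigotes grown with compound for 44 hours at 28 °C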

SMILES	inhibition
O=C(Nc1ccccc1C(=O)N1CCOCC1)c1ccc(CSc2ccccc2)cc1	15.2%
O=C(CCc1ccccc1)NCc1cccnc1	-1.64%
Cc1cc(OCCCN2CCN(Cc3ccccc3)CC2)ccc1[N+](=O)[O-]	94.3% (active)
COc1cccc(-n2c(SCC(=O)c3c[nH]c4ccccc34)nc3ccccc3c2=O)c1	92.9% (active)
CC12CN(NC(=O)c3ccc(Cl)cc3)C3(C#N)CC1CCC23C (configuration not stated)	7.74%
O=C(COC(=O)CNC(=O)c1ccco1)Nc1ccc(F)cc1	-2.3%
CC(/C=N/NC(=O)c1ccncc1)=C\c1ccco1	-2.49%
CCCCNC(=O)Nc1c(C)cc(SC#N)cc1C	-2.51%
CCCCn1c(CCCNC(=O)CC)nc2ccccc21	12.4%
CC(=O)n1cc([C@@H]2C=C(C(=O)N3CCN(Cc4ccc5c(c4)OCO5)CC3)O[C@H](OCc3ccc(CO)cc3)C2)c2ccccc21	78.9% (active)
CCC(CC)C(=O)Nc1ccc(S(=O)(=O)Nc2nccs2)cc1	6.97%
COC(=O)c1nc(NC(=O)c2ccc(C(C)(C)C)cc2)n[nH]1	-4.46%
O=C(c1snnc1-c1ccccc1)N1CCOCC1	-3.05%
CCC(=O)Oc1cccc(C(=O)Nc2ccc(-c3nnc(-c4ccco4)o3)cc2)c1	98.9% (active)
COCCCNC(=O)c1ccc2c(c1)ncn2-c1ccccc1OC	-1.51%
O=C(O)c1ccc(N/N=C/c2ccc3ncccc3c2)cc1	-9.46%
CC(C)Cn1c(N)c(C(=O)COC(=O)CN2C(=O)C3CC=CCC3C2=O)c(=O)n(C)c1=O (configuration not stated)	0.69%
NC(=O)COc1ccc(C23CC4CC(CC(C4)C2)C3)cc1	2.36%
Cc1ccc(-c2csc(N(Cc3ccco3)C(=O)c3cccs3)n2)cc1	100% (active)
O=C(CCc1ccccc1)Nc1ccc(NC(=O)C2CCCCC2)nc1	6.33%
CC(=O)Nc1ccc(/C=N/NC(=O)c2cccs2)cc1	-2.65%
Cc1ccc(-c2noc(CSc3nnnn3-c3ccccc3)n2)cc1	7.86%
Cc1cc(/C=C2/NC(=O)NC2=O)c(C)n1-c1cccnc1	60.6% (active)
COc1ccc(OC)c(C(c2nnnn2C(C)(C)C)N2CCc3ccccc3C2)c1 (configuration not stated)	88.9% (active)
CCOC(=O)c1c(C)[nH]c(C2=NNC(=NC(C)COC)SC2)c1C (configuration not stated)	8.5%

SMILES	inhibition
CCOC(=O)CN(C)Cc1c[nH]c2ccccc12	-1.3%
O=C(c1ccc(C(F)(F)F)cc1)C1CCCN(C(=O)c2csnn2)C1 (configuration not stated)	-5.59%
Cc1ccc(C(=O)OCC(=O)NCc2ccc3c(c2)OCO3)s1	-5.96%
CC(C)c1nccn1S(=O)(=O)c1cc([N+](=O)[O-])ccc1Cl	25.1%
O=C(NCCCN1CCOCC1)c1ccc([N+](=O)[O-])cc1[N+](=O)[O-]	57.7% (active)
O=C(CN1CCN(c2ccc(F)cc2)CC1)Nc1cccc(C(F)(F)F)c1	-7.62%
COc1cc(/C=N/Nc2ccc(C)cc2)cc(Br)c1O	-20.7%
O=c1[nH]c(=S)[nH]c2[nH]c(=S)[nH]c12	7.12%
COc1cccc(NC(=O)CN(C)C(C)C(=O)Nc2ccc(C#N)cc2)c1 (configuration not stated)	5.24%
C=CCN1C(=O)C(O)(CC(=O)c2ccccn2)c2ccccc21 (configuration not stated)	3.64%
COc1cccc(N(Cc2nnc3n2CCCCC3)C(=O)Nc2ccccc2F)c1	-3.13%
COc1cc(OC)c(C(=O)OCC(=O)N2CC(=O)Nc3ccccc32)cc1OC	-4.64%
CN1CCN(S(=O)(=O)c2cccc(C(=O)O)c2)CC1	-1.21%
COc1ccc2cc(CCl)c(Cl)nc2c1	5.05%
CCC(=O)NC(=S)Nc1ccc(NC(=O)c2ccco2)c(Cl)c1	-3.46%
CCOC(=O)c1cc2c(n(-c3ccc(C)cc3)c1=O)CCCC2=O	15.4%
COC(=O)c1sc2[nH]c(=S)n(N)c(=O)c2c1C	-7.2%
Cc1ccccc1N1CCN(CCCOc2ccc3c(C)cc(=O)oc3c2)CC1	42.5%
COc1ccc(NC(=O)CN2C(=O)CSC2=O)cc1	-6.2%
O=C(Nc1nnc(C2COc3ccccc3O2)o1)c1ccc(F)cc1 (configuration not stated)	84.8% (active)
Cc1cccc(C2c3[nH]c4ccccc4c3CCN2C(=O)c2cc(-c3cccn3C)n[nH]2)n1 (configuration not stated)	70.9% (active)
Cc1csc(CN(C)C(=O)CC2C(=O)NCCN2CC(C)(C)C)n1 (configuration not stated)	-1.56%
CCOCCCNS(=O)(=O)Cc1ccccc1	-9.59%
c1ccc(CSCCc2ccncc2)cc1	1.66%
O=[N+]([O-])c1ccc(N2CCN(S(=O)(=O)c3ccc4ccccc4c3)CC2)cc1NCc1ccco1	-0.79%

SMILES	inhibition
Cc1cc(C)c2cc(CN(Cc3cccs3)Cc3nnnn3CC3CCCO3)c(=O)[nH]c2c1 (configuration not stated)	48.9%
O=C(O)CCC(=O)N(Cc1ccco1)c1nc(-c2ccccc2)cs1	-11.4%
CCOC(=O)CCCN1CC(O)=C(c2nc3ccccc3s2)C1=N	17%
C/C(=N/O)c1ccc(N2C(=O)C3C4C=CC(C3C2=O)C2C3C(=O)N(c5ccc(/C(C)=N/O)cc5)C(=O)C3C42)cc1 (configuration not stated)	-0.53%
Cc1c(Cl)c([N+](=O)[O-])nn1CC(=O)NCC1CCCO1 (configuration not stated)	-3.45%
c1ccc(-c2nccc(-c3ccc(-n4cnc5ccccc54)cc3)n2)nc1	101% (active)
c1ccc(Cc2cc[n+](Cc3ccccc3)cc2)cc1	52% (active)
COc1cc(OC)nc(N/N=C(\c2ccccc2)c2ccncc2)n1	-5.12%
Cc1cc(C)c(NC(=O)CS(=O)CC(=O)Nc2cccnc2)c(C)c1 (configuration not stated)	-5.42%
Cc1ccc(C(=O)OC2CCCN(C)C2)cc1 (configuration not stated)	-6.05%
O=C(CN1C(=O)c2cccc3cccc1c23)Nc1ccccc1	-9.01%
Cc1c(-c2ccccc2)n[nH]c1C(=O)N=Nc1c(O)[nH]c2ccccc12	4.35%
CCOC(=O)CSc1ccccn1	-7.49%
CC(Oc1ccccc1)C(=O)NN1Cc2ccccc2C1=N (configuration not stated)	-3.38%
O=C1Oc2ccccc2C(=O)/C1=C/c1ccccc1O	7.18%
O=C1/C(=C/c2ccc3c(c2)OCO3)CCC/C1=C\c1ccc2c(c1)OCO2	39.8%
CCn1c(-c2cccnc2Cl)nc2cc(C)c(C)cc21	10%
Cc1ccc(Cl)cc1-c1ccc(/C=N/n2cnnc2)o1	64.2% (active)
CC(=O)Nc1ccc(OCCC[n+]2cccc(C(=O)[O-])c2)cc1	0.17%
O=C(NCc1ccco1)c1nn2cccnc2c1Cl	-2.79%
O=C(CC12CC3CC(CC(C3)C1)C2)NCc1ccco1	-4.33%
O=C(COC(=O)/C=C/c1ccc(S(=O)(=O)N2CCCCCC2)cc1)NCc1ccccc1Cl	65.4% (active)
CCCn1c(=S)[nH]c2ccc(C(F)(F)F)cc21	-2.71%
C=CCn1c(CCNC(=O)c2ccccc2F)nnc1SCC(=O)Nc1ccc(OC)cc1	3.89%
COc1ccccc1OCc1ccc(C(=O)N2CCN(C)CC2)o1	-7.4%

SMILES	inhibition
N#Cc1c(NC(=O)C2CCCO2)sc2c1CCCCC2 (configuration not stated)	0.81%
O=C1CCC(=O)N1c1ccc(NCCc2ccccc2F)c([N+](=O)[O-])c1	-3.12%
COc1ccccc1NC(=O)/C=C/C(=O)O	-7.02%
O=C(NNC(=S)NCc1ccco1)C(c1ccccc1)c1ccccc1	45.2%
Fc1ccccc1Cc1ccc(Cl)nn1	-4.31%
COc1cccc(CC2(CO)CCCN(CC3=Cc4cc(OC)ccc4OC3)C2)c1 (configuration not stated)	-1.53%
Cc1cc(NC(=O)CSc2nc3ccccc3n2CC(C)C)no1	10.5%
COc1ccc(-c2cn3ccsc3n2)cc1	0.76%
COc1ccc(-c2nnc(SCC(=O)c3ccc4c(c3)OCCO4)o2)cc1	-4.95%
COc1ccc(-c2nc3ccccc3n2CCC(C)C)cc1OC	66.8% (active)
CC(C)(C)CN1CCNC(=O)C1CC(=O)NC1Cc2ccccc2C1 (configuration not stated)	-0.33%
CCCCCC(=O)Nc1ccc2oc(-c3ccncc3)nc2c1	96.4% (active)
Cc1ccc(S(=O)(=O)NNC(=O)Nc2cccc3ccccc23)cc1	34.5%
c1ccc(COc2ccccc2CNCc2cccnc2)cc1	75% (active)
COc1ccc(C(=O)Oc2cc(/C=N/NS(=O)(=O)c3ccc(C)cc3)ccc2OC)cc1	0.27%
CCOc1ccc2nc(/N=C/c3nc(-c4ccccc4)oc3O)sc2c1	54.2% (active)
Cc1ccc(C(=O)c2ccc(N3CCN(C)CC3)c([N+](=O)[O-])c2)cc1	12.3%
O=C(Nc1nc2ccc([N+](=O)[O-])cc2s1)c1ccc(S(=O)(=O)N2CCCc3ccccc32)cc1	100% (active)
Oc1cccc2ccc(/C=C/c3ccc(Br)s3)nc12	-3.7%
COc1cc2c(cc1OC)C(c1ccncc1)CC(=O)N2 (configuration not stated)	-6.82%
Cc1csc(NC(=O)CSc2ccc(-c3ccc(F)cc3)nn2)n1	7.99%
COc1ccc(C(C[N+](=O)[O-])n2nc(C)cc2C)cc1 (configuration not stated)	100% (active)
